# Experimental data published in PubChem BioAssay (NCATS).
# Records with an inconclusive call do not appear. A call without a number means that no potency is given here. Calls of active or inactive are those of the source. Unless noted, calls come from the whole dose curve; as a rule, active = well fitted curve in the direction sought with a large enough effect; inconclusive = small, poorly fitted or top-dose-only effect, or another doubt; inactive = no such curve, though single readings can be large; an effect the other way counts as inactive or inconclusive.
# Columns and labels:
# [1] = molecular target: Mitogen-activated protein kinase 10 (Mus musculus) (UniProt Q61831); assay: JNK3 AlphaScreen Assay (AID 530; active = well fitted curve in either direction with a large enough effect, not every such curve was filed as active;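 note: kinase came from lysate of stimulated human HepG2 cells; signal reports phosphorylation of biotinylated GST-cJun 1-79 at Ser73 with 10 µM ATP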); conditions: JNK3 lysate, c-Jun phosphorylation; series mostly up to 57.1 µM
# How it was run: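 JNK3 came from HepG2 lysates pre-activated with IL-1beta and TNF-alpha and phosphorylated biotinylated GST-cJun (1-79) at 10 uM ATP, pH 7.6, room temperature. Compounds were titrated. AlphaScreen signal used anti-phospho-cJun (Ser73) antibody.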
# [2] = molecular target: Cytochrome P450 3A4 (Homo sapiens) (UniProt P08684); assay: qHTS Assay for Activators of Cytochrome P450 3A4 (AID 885); conditions: recombinant CYP3A4, Luciferin-PPXE luminescence, 60 min; series mostly up to 57.1 µM; note: nearly all actives have a fitted effect of over 65% in size
# Chain of Cytochrome P450 3A4 (Homo sapiens) (P08684 whole entry, looked up): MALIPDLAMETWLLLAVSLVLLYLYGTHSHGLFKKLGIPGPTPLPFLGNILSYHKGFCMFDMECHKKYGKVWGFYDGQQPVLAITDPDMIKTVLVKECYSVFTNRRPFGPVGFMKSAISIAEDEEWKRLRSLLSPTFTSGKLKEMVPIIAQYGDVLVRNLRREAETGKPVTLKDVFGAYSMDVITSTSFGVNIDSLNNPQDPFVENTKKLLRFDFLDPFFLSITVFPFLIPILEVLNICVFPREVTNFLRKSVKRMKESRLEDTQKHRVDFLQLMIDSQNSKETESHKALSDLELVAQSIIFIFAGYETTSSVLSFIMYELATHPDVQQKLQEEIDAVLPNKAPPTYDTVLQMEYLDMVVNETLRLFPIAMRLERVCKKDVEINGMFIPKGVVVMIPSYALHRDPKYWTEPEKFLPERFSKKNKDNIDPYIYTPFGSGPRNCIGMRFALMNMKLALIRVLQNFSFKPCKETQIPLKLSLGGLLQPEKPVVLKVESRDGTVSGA
# How it was run: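 Human CYP3A4 (20 nM) with Luciferin-PPXE at 25 uM (its KM) in 200 mM KPO4; 10 min compound preincubation, then NADPH regeneration and 60 min reaction at RT. Luciferin read by luminescence; normalized to 57 uM ketoconazole full inhibition.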
# [3] = Confirmation and Secondary Assay for Modulators of Hemoglobin Beta Chain Splicing at IVS2 654 locus (AID 910); conditions: HeLa EGFP-654 splicing reporter, GFP fluorescence, 48 h; series mostly up to 46.1 µM;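 note: per-well total GFP intensity by laser scanning cytometry after 2-day treatment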
# How it was run: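 HeLa cells stably carrying EGFP interrupted by mutant beta-globin IVS2-654 intron (CMV-driven) were treated with compound for 2 days at 37C; corrected splicing was scored as total peak GFP intensity per well (488 nm excitation, 500-520 nm emission).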
# [4] = Confirmation and Secondary Assay for Modulators of Hemoglobin Beta Chain Splicing at IVS2 705 locus (AID 930); conditions: HeLa EGFP-705 splicing reporter, GFP fluorescence, 48 h; series mostly up to 46.1 µM;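 note: HeLa cells stably expressing the EGFP-705 splicing reporter; GFP fluorescence per well restored by corrected splicing of the IVS2-705 intron in EGFP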
# How it was run: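 First, HeLa EGFP-705 cells are seeded at 500/well in Optimem with 2% FCS and left overnight. Next, compound or DMSO is added for 2 days. Finally wells are laser-scanned and total peak GFP intensity scored.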
# [5] = molecular target: Ubiquitin carboxyl-terminal hydrolase 1 (Homo sapiens) (UniProt O94782); assay: Inhibitors of USP1/UAF1: Pilot qHTS (AID 504865); conditions: purified USP1/UAF1, Ub-rhodamine cleavage fluorescence; series mostly up to 114 µM;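 note: rhodamine fluorescence freed from ubiquitin-rhodamine substrate followed over time; top concentration of the series differs between compounds; nearly all actives have a fitted effect of over 35% in size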
# Chain of Ubiquitin carboxyl-terminal hydrolase 1 (Homo sapiens) (O94782 whole entry, looked up): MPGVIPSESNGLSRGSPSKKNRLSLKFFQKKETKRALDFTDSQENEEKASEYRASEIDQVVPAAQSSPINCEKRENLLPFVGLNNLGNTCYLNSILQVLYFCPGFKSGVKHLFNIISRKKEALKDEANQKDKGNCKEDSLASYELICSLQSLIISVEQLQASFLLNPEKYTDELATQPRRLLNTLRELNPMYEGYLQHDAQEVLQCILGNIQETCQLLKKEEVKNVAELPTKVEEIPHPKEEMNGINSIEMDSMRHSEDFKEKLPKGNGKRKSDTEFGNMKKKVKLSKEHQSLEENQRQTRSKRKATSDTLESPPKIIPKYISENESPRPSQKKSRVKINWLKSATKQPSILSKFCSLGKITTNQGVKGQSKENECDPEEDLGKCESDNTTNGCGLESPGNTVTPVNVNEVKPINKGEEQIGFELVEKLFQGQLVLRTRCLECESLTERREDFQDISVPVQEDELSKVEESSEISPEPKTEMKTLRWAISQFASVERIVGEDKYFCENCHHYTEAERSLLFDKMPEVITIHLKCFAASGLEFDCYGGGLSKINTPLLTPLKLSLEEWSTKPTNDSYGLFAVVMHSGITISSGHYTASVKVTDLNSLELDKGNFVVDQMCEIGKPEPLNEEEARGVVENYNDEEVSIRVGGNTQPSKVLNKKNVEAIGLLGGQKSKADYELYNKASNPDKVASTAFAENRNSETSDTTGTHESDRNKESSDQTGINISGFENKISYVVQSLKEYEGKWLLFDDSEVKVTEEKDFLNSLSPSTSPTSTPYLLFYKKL
# How it was run: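 1nM USP1/UAF1 + cpd, 15 min RT; start w/ Ub-Rho 150nM final; kinetic FL 480/540 nm, 6 reads q60 s. Buffer 50mM HEPES pH 7.8, 0.5mM EDTA, 1mM TCEP, 0.01% Tween-20, 0.1 mg/ml BSA.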
structure (smiles),measurement,setting,value
COCCn1c(C(=O)N2CCCC2)cc2c1C[C@H]1CN(C(=O)c3ccccc3)[C@@](Cc3ccc(OC)cc3)(C(=O)OC)[C@@H]21,outcome,[1],inactive
Cc1cc(O)cc(=O)o1,Potency,[2],inactive
same,outcome,[3],inactive
same,outcome,[4],inactive
same,Potency,[5],inactive
O=c1c2cc(O)c(O)cc2oc2cc(O)c(C3OC(CO)C(O)C(O)C3O)c(O)c12 (configuration not stated),Potency,[2],inactive
same,outcome,[3],inactive
same,outcome,[4],inactive
same,Potency,[5],inactive
CC(C)=C1C(=O)C(c2ccccc2)=C2CN3C(=O)N(CCc4ccccc4)C(=O)[C@]3(C)[C@H]21,outcome,[1],inactive
NCC1O[C@H](O[C@@H]2C(O)[C@H](O[C@H]3OC(CO)C(O)C(N)C3O)[C@@H](N)C[C@H]2N)[C@@H](N)CC1O (some centres not stated),outcome,[3],inactive
same,outcome,[4],inactive
same,Potency,[5],inactive
Cc1cc(=O)oc2cc(O)c(O)cc12,Potency,[2],inactive
same,outcome,[3],inactive
same,outcome,[4],inactive
same,Potency,[5],inactive
CNC1C(O)C(O[C@H]2C(O)[C@@H](OC3OC(CN)=CCC3N)[C@H](N)C[C@@H]2N)OC[C@]1(C)O (some centres not stated),outcome,[3],inactive
same,outcome,[4],inactive
same,Potency,[5],inactive
C[Si](C)(C)C#Cc1ccccc1NC(=S)Nc1ccccc1,outcome,[1],inactive
CC(=O)N1[C@H](C)C=C[C@]1(Cc1ccccc1)C(=O)NCc1ccccn1,outcome,[1],inactive
COc1cc(OC)c2c(=O)c(-c3ccccc3)c(C)oc2c1OC,Potency,[2],inactive
same,outcome,[3],inactive
same,outcome,[4],inactive
same,Potency,[5],inactive
CNCC(O)c1cccc(O)c1 (configuration not stated),outcome,[3],inactive
same,outcome,[4],inactive
same,Potency,[5],inactive
CCC/C=C(\CCC)C(NC(=O)c1ccco1)c1ccc(C(=O)OC)cc1 (configuration not stated),outcome,[1],inactive
COC(=O)Cn1c(C(=O)N2CCCC2)cc2c1C[C@H]1CN(C(=O)c3ccccc3)[C@@](Cc3ccccc3)(C(=O)OC)[C@@H]21,outcome,[1],inactive
C=C1C(=O)OC2C1CC/C(C)=C/CCC1(C)OC21 (configuration not stated),Potency,[2],inactive
same,outcome,[3],inactive
same,outcome,[4],inactive
same,Potency,[5],inactive
COc1ccc2c3c1OC1CC(O)C=C[C@@]31CCN(C)C2 (some centres not stated),outcome,[3],inactive
same,outcome,[4],inactive
same,Potency,[5],inactive
COC(=O)[C@@H]1C[C@H]1[C@@H](NS(=O)(=O)c1ccc2ccccc2c1)c1ccccc1,outcome,[1],inactive
COc1ccc2nc3c(c(-c4ccccc4)c2c1)CCC3,outcome,[1],inactive
C[N+]1(C)C2CC(OC(=O)C(CO)c3ccccc3)CC1C1OC12 (configuration not stated),outcome,[3],inactive
same,outcome,[4],inactive
same,Potency,[5],inactive
COC(=O)CCCCCN1C(=O)NC(CC2CC2)C(C(=O)OCc2ccccc2)=C1C (configuration not stated),outcome,[1],inactive
COC(=O)[C@@]1(Cc2ccc(OC)cc2)[C@H]2c3cc(C(=O)N(C)C)n(Cc4ccc(S(C)(=O)=O)cc4)c3C[C@H]2CN1C(=O)c1ccccc1,outcome,[1],inactive
CNC1C(O)C2OC3OC(C)CC(=O)[C@@]3(O)O[C@H]2[C@H](NC)C1O (some centres not stated),outcome,[3],inactive
same,outcome,[4],inactive
same,Potency,[5],inactive
COC(=O)[C@@]1(Cc2ccc(OC)cc2)[C@H]2c3cc(C(=O)N(C)C)n(Cc4ccc(C)o4)c3C[C@H]2CN1C(=O)c1ccccc1,outcome,[1],inactive
CCc1c2c(nc3ccc(OC)cc13)OC(CC)C2 (configuration not stated),outcome,[1],inactive
Cc1cc(C(=O)N[C@@H](c2ccccc2)[C@]2(C)C[C@H]2[C@@H](C)C(=O)Nc2ccc3ccccc3c2)no1,outcome,[1],inactive
CC1CC2C(C(O)C[C@]3(C)C2CC[C@]3(O)C(=O)CO)[C@]2(C)C=CC(=O)C=C12 (some centres not stated),Potency,[2],inactive
same,outcome,[3],inactive
same,outcome,[4],inactive
same,Potency,[5],inactive
OC1C=C2CCN3Cc4cc5c(cc4C(C1O)C23)OCO5 (configuration not stated),outcome,[3],inactive
same,outcome,[4],inactive
same,Potency,[5],inactive
COc1cc(C2c3cc4c(cc3C(OC3OC5COC(C)O[C@@H]5C(O)C3O)C3COC(=O)C23)OCO4)cc(OC)c1O (some centres not stated),outcome,[3],inactive
same,outcome,[4],inactive
same,Potency,[5],inactive
COc1ccc(CNC(=O)[C@H](C)[C@@H]2C[C@@]2(C)[C@@H](NC(=O)OCc2ccccc2)c2ccccc2)cc1OC,outcome,[1],inactive
NC(N)=Nc1nc(CSCC/C(N)=N\S(N)(=O)=O)cs1,outcome,[3],inactive
same,outcome,[4],inactive
same,Potency,[5],inactive
CCCC[C@@H]1C[C@H]1C(NC(=O)c1ccccc1)c1ccc(C(=O)OC)cc1 (some centres not stated),outcome,[1],inactive
CCCC[C@@H]1C[C@H]1C(NC(=O)c1ccccc1)c1ccc(C(F)(F)F)cc1 (some centres not stated),outcome,[1],inactive
CCCC[C@@H]1C[C@H]1C(NC(=O)c1ccco1)c1ccccc1C(F)(F)F (some centres not stated),outcome,[1],inactive
CCCC[C@H]1C[C@@H]1[C@@H]1N(C(C)=O)[C@H](c2cccc(OC)c2)CC12CC2,outcome,[1],inactive
Cc1nnc(SCC2=C(C(=O)O)N3C(=O)C(NC(=O)Cn4cnnn4)[C@@H]3SC2)s1 (some centres not stated),outcome,[3],inactive
same,outcome,[4],inactive
same,Potency,[5],inactive
COC(=O)C1(Cc2ccccc2)C=C2C(=C(c3ccccc3)C(=O)C2C)CN1 (configuration not stated),outcome,[1],inactive
C=C1C([C@@]2(C)C(OC(C)=O)CC(=O)O[C@@](C)(COC(C)=O)C2CC(=O)OC)C(OC=O)C(OC(=O)C(O)C(C)CC)[C@]2(C)C(c3ccoc3)CC(=O)C12O (some centres not stated),Potency,[2],inactive
same,outcome,[3],inactive
same,outcome,[4],inactive
same,Potency,[5],inactive
